# Compound activity from PubChem BioAssay.
# MazF activator: activators of E. coli MazEF toxin-antitoxin RNase; P0AE70; FAM/BHQ RNA-DNA oligo cleavage fluorescence, 5 h; activation, % at 20 µM; 350,000 compounds, 0.32% hits; in the data active means activation above about 50%
# Target sequence (P0AE70 whole entry, looked up): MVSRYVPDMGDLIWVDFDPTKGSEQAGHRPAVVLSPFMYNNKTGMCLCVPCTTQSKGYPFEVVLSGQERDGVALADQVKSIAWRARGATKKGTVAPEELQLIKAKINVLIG
# BoNT-A LC inh2: BoNT A light chain protease inhibition; inhibition, % at 10 µM; 360,000 compounds, 0.17% hits; multiplex microsphere protease substrate cleavage, flow cytometry
# Autofluor counter: counter-screen for toxin protease inhibitors: compound fluorescence | compound autofluorescence counterscreen, microsphere flow cytometry; stronger effect = higher value | 360,000 compounds, 3.1% hits | fluorescence intensity (test concentration not listed); in the data active means fluorescence intensity above about 16000; inconclusive means no clear call, values can overlap the other calls
# Anthrax LF prot: inhibitors of Bacillus anthracis lethal factor protease. multiplex microsphere protease cleavage assay, LF. inhibition, % at 10 µM. 360,000 compounds, 0.12% hits. AID 588501
# BoNT F protease: BoNT F light chain protease inhibition | 360,000 compounds, 0.22% hits | AID 588497 | inhibition, % at 10 µM | Multiplex microsphere protease cleavage assay, flow cytometry; in the data active means inhibition above about 35%, passing the limit was not always enough; inconclusive means no clear call, values can overlap the other calls
# Numbers stand for hits; – = inactive; ? = inconclusive; · = not tested or not shown; + = active, no number. Shown are actives, neighbours in structure and some others; about 3.6% of the full set was active somewhere. Unless noted, no stated cut-off is given here; in the data, active means inhibition above about 30%; inconclusive means no clear call, values can overlap the other calls; inactive means below that.
SMILES,MazF activator,BoNT-A LC inh2,Autofluor counter,Anthrax LF prot,BoNT F protease
CCOC(=O)[C@H]1[C@H]2COc3ccc(C)cc3[C@@H]2N2C(=O)CN(Cc3ccc(Cl)cc3)C(=O)[C@@]12C,–,–,–,–,–
COc1ccc(-c2cnn3c4c(c(C)nc23)CCN4C2CCCC2)cc1OC,–,–,17372,–,–
CC1(C)CC(=O)c2sc(NS(=O)(=O)Cc3ccccc3)nc2C1,–,?,22981,–,–
Oc1ccc(C[C@H]2CNC(=S)N2CC2CCCN2C[C@H](Cc2ccc(O)cc2)N2C[C@H](Cc3ccc(O)cc3)N(CC3CCCCCC3)C2=S)cc1 (stereo not given in full),–,–,–,–,–
O=C(/C=C/c1ccc(Cl)cc1)NCCSc1ccccc1,–,?,19211,–,–
COC(=O)Nc1ccc(S(=O)(=O)N(CCO)CCO)cc1,–,–,22684,–,–
COC(=O)c1cccc(S(=O)(=O)N2CCCC2)c1,–,–,–,–,–
COc1cc(/C=C/C(=O)c2ccc(Cl)s2)cc(OC)c1O,–,?,21357,–,–
CCn1ncc(C2=NOC(C(=O)Nc3cc(OC)c(Cl)cc3OC)C2)c1C (stereo not given),–,–,18923,–,–
CC1=C(C(=O)OCC2CCCO2)C(c2ccccc2OC(C)C)C2=C(CC(c3ccco3)CC2=O)N1 (stereo not given),–,–,–,–,–
Cc1n(CC(O)COCc2ccccc2)c2ccccc2[n+]1C (stereo not given),–,–,23714,–,–
O=C1NC(c2ccccc2)=C(c2nc3ccccc3s2)C(c2ccc(O)cc2)N1 (stereo not given),–,–,21586,–,–
CCOC(=O)C1=C(O)/C(=C/c2cn(CC(=O)NCC3CCCO3)c3ccccc23)SC1=Nc1ccc(C)cc1 (stereo not given),+,–,–,–,–
CCc1ccc(C(=O)Nc2cc(S(=O)(=O)N3CCOCC3)ccc2N2CCOCC2)cc1,–,·,·,·,·
CCN(CC)c1nc(N)nc(NS(=O)(=O)c2ccc(Cl)cc2)n1,–,?,19449,–,–
CC(C)(C)OC(=O)N(Cc1ccccc1)Cc1ccc(OCc2cccc(NC(=O)C3CC3)c2)cc1,–,–,–,–,–
O=C(CSc1nc2scc(-c3ccco3)c2c(=O)n1-c1ccccc1)N1CCOCC1,–,–,21589,–,–
O=C1/C(=C\c2ccccn2)SC(=S)N1c1ccc(S(=O)(=O)Nc2nccs2)cc1,–,–,–,30,?
CCCc1ccc(S(=O)(=O)N2CCN(C(=O)CN3C(=O)NC(C)(C4CC4)C3=O)CC2)cc1 (stereo not given),–,–,–,–,–
CCN1CCN(C(=O)NS(=O)(=O)c2ccc(C)cc2)CC1,–,–,–,–,–
O=C(CSc1ncn(-c2ccccc2)n1)Nc1ccc2c(c1)OCO2,–,–,–,–,–
COc1ccccc1Cc1c(C2CCCCC2)nc2ccc(Cl)cn12,·,–,–,–,–
CC(C)OP(=O)(c1ccc(N(C)C)cc1)C(O)c1ccncc1 (stereo not given),–,–,24190,–,–
O=C(NCc1ccccc1)NC1(C(=O)Nc2ccc3c(c2)OCCO3)CCCCC1,–,–,22030,–,–
Cn1cccc1-c1nc2ccc(NC(=O)c3ccc([N+](=O)[O-])cc3)cc2[nH]1,–,–,19889,–,–
SMILES,MazF activator,BoNT-A LC inh2,Autofluor counter,Anthrax LF prot,BoNT F protease
O=C(NCCOc1ccccc1)c1ccc2c(c1)S(=O)(=O)c1cc(Cl)ccc1C2=O,–,–,–,–,–
O=C(Nc1ccccc1C(=O)O)c1cc(S(=O)(=O)N2CCCCCC2)ccc1Cl,–,–,–,–,–
OC[C@H]1OC(O)[C@@H](O)[C@@H](O)[C@@H]1O (stereo not given in full),–,–,–,–,–
Cc1nn(-c2ccc(F)cc2)c(Cl)c1/C=N/NC(=O)c1ccc(O)cc1,–,–,–,–,–
CCNc1nc(NC(C)C)nc(NS(=O)(=O)c2ccc(N)cc2)n1,–,–,17274,–,–
CCCCn1nnnc1C(c1cc2ccccc2o1)N(CCN(C)C)Cc1ccccc1 (stereo not given),·,–,–,–,–
O=C1NC(c2ccccc2)=C(c2ccc3ccccc3n2)C(c2ccccc2)N1 (stereo not given),–,–,–,–,–
CCc1nc2ccc(C(=O)Nc3cccc(OCC(=O)N(C)C)c3)cn2c1N(CCC(C)C)CCN(C)C,·,–,–,–,–
Cc1nnc(NC(=O)c2ccc3c(c2)C(=O)N(CCC(C)C)C3=O)s1,–,–,20485,–,–
CCNc1nc(Oc2ccc(C(=O)OC)cc2)nc(N(C)C)n1,–,–,–,–,–
O=C(Nc1ccc2c(c1)OCCO2)c1ccccc1,–,–,–,–,–
CC(C)=CCC[C@H](C)C[C@@H]1CC2=C(C(=O)OC(C)(C)O2)[C@H](c2ccc(F)cc2)O1,·,–,–,–,–
O=C(Nc1ccc(N2CCOCC2)nc1)c1ccc(Cl)cc1,–,–,22714,–,–
CC1CC(c2ccccc2)n2nc(NC(=O)c3ccco3)nc2N1 (stereo not given),–,–,–,–,?
CCOC(=O)CSc1nnc(CNC(=O)c2ccc(S(=O)(=O)N3CCCC3)cc2)n1C,–,–,22679,–,–
COc1ccccc1C(=O)Nc1sc2c(c1C#N)CCC2,79.6,–,–,–,–
CC(C)(C)OC(=O)[C@H](Cc1ccccc1)NC(=O)c1ncn2c1c(=O)[nH]c1ccc(Br)cc12,–,–,–,–,–
Cn1c(=O)c2c(nc(CN3CCN(C(=O)c4ccco4)CC3)n2Cc2cccc(Cl)c2)n(C)c1=O,–,–,22343,–,–
O=C(Nc1ccccc1)NC1(C(=O)NCc2ccc3c(c2)OCO3)CCCCC1,–,–,22677,–,–
CCC(C)[C@H](NC(=O)NC1CC1)C(=O)O (stereo not given in full),–,?,23360,–,–
COc1ccc(C(=O)Nc2nnc(C)s2)cc1S(=O)(=O)N1CCOCC1,–,–,–,–,–
O=c1[nH]c(CSc2nnc(-c3ccncc3)n2Cc2ccco2)nc2ccccc12,–,?,22482,–,–
FC(F)(F)c1cnc(COc2ccc(Cl)cc2Cl)c(Cl)c1,–,–,–,–,–
Cc1ccc(C(O)c2ccc(-n3ccnc3)cc2)cc1 (stereo not given),–,–,–,–,–
CCOC(=O)c1sc(NC(=O)c2cc3ccccc3o2)nc1C,–,–,–,–,–
SMILES,MazF activator,BoNT-A LC inh2,Autofluor counter,Anthrax LF prot,BoNT F protease
CCOc1ccc(OCC)c(S(=O)(=O)N2CCCCC2C)c1 (stereo not given),–,–,16721,–,–
COc1ccc(CN2C(=O)CCC2(C)C(=O)NCc2cccnc2)c(OC)c1 (stereo not given),–,?,22905,–,–
Cc1ccc(C)c(NC(=S)NNC(=O)c2csc3c2CCCC3)c1,–,–,16276,–,–
CNS(=O)(=O)c1cccc(C(=O)OCC(=O)Nc2nc(OC)cc(OC)n2)c1,–,–,–,–,–
CC(C)C(c1nnnn1C1CCCC1)N1CCCc2ccccc21 (stereo not given),–,–,24060,–,–
CCC(=O)N1CCc2cc(OC)c(OC)cc2C1COc1ccc(C(=O)OC)cc1 (stereo not given),–,–,21370,–,–
O=C(Nc1nc2c(s1)CCCC2)C1CCCN1C(=O)c1cccs1 (stereo not given),–,–,16410,–,–
CCC(=O)N(C)C[C@@H]1Oc2ncc(Br)cc2C(=O)N([C@@H](C)CO)C[C@H]1C,–,–,–,–,–
